In the library only some 1.8% were active in any assay of this set; here they are far more common.
LYPLA1 counter: LYPLA1 inhibitors, primary screen, counter-screen for PME1 inhibitor project, biochemical, fluorescence polarization, FP-Rh probe ABPP; Acyl-protein thioesterase 1 (Homo sapiens), O75608; inhibition, % at 5.9 µM; actives 0.16% (n = 320,000); recombinant LYPLA1;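 active = inhibition above the mean of all tested compounds plus 3 SD, set per campaign, cut at about 14% in these data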;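 note: inhibitors block serine hydrolase probe labeling of LYPLA1 so polarization falls; 0% = enzyme with DMSO and 100% = wells lacking LYPLA1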
Fam108B inh: mouse Fam108B serine hydrolase inhibitors, primary screen, counter-screen for RBBP9 inhibitor project, biochemical, fluorescence polarization. recombinant Fam108B, FP-Rh probe fluorescence polarization. inhibition, % at 9.51 µM. actives 0.33% (n = 300,000);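 active = inhibition above the screen mean inhibition plus 3 SD, computed separately per campaign, cut at about 18% in these data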;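 note: inhibitors lower polarization as less probe binds the enzyme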
PME-1 primary: PME-1 inhibitors via competitive probe labeling, primary screen, biochemical, fluorescence polarization, FP-Rh probe, HTS; actives 0.53% (n = 320,000); inhibition, % at 5.9 µM; recombinant PME-1; AID 2130, 2009;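 active = inhibition above the campaign mean of all compounds plus 3 SD, cut at about 26% in these data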;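 note: competitive labeling of PME-1 active site by serine hydrolase directed probe; 0% = PME-1 with DMSO and 100% = wells lacking PME-1 enzyme; inhibitors block probe labeling so polarization falls and inhibition rises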
Target sequence (Q9Y570 whole entry, looked up): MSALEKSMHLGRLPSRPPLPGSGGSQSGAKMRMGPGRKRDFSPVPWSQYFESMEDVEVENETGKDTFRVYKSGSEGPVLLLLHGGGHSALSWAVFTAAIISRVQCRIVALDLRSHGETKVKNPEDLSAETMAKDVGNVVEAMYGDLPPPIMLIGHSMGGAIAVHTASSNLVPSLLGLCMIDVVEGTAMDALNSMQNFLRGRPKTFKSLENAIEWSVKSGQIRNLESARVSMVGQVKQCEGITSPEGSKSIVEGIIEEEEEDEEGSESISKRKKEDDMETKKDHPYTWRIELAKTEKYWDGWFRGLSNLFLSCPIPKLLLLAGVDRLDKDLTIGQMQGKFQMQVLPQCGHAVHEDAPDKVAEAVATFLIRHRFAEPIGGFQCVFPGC
GSTO1 inh: inhibitors of recombinant GSTO1, primary screen, counter-screen for RBBP9 inhibitor project, biochemical, fluorescence polarization; inhibition, % at 5.96 µM; activity-based probe fluorescence polarization; Glutathione S-transferase omega-1 (Homo sapiens), P78417; actives 1.1% (n = 300,000);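 active = inhibition above the campaign mean inhibition plus 3 SD, cut at about 35% in these data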;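 note: 0% = GSTO1-1 with DMSO and 100% = wells lacking GSTO1-1 enzyme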
Target sequence (P78417 whole entry, looked up): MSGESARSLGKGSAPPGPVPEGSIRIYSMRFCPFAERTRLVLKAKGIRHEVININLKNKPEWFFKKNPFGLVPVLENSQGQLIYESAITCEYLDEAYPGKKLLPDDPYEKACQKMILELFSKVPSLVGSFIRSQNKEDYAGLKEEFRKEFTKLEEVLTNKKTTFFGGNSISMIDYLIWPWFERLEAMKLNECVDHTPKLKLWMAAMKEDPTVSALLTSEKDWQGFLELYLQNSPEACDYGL
PAD4 inh: human PAD4 inhibitors, primary screen, biochemical, fluorescence polarization, 1536-well format; Protein-arginine deiminase type-4 (Homo sapiens), Q9UM07; AID 485272, 2010; actives 0.41% (n = 330,000); inhibition, % at 6.36 µM; recombinant PAD4, RCA probe fluorescence polarization;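 active = percent inhibition above a cutoff equal to the mean of all tested compounds plus 3 SD, cut at about 15% in these data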;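 note: 0% = PAD4 with RCA probe and DMSO and 100% = probe without PAD4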
LYPLA2 counter: LYPLA2 inhibitors, primary screen, counter-screen for PME1 inhibitor project, biochemical, fluorescence polarization, FP-Rh probe ABPP; Acyl-protein thioesterase 2 (Homo sapiens), O95372; recombinant LYPLA2; inhibition, % at 5.9 µM; actives 0.38% (n = 320,000);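 active = inhibition above the screen-wide mean plus 3 SD, limit set per campaign, cut at about 26% in these data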;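 note: 0% = LYPLA2 with DMSO and 100% = wells lacking LYPLA2 enzyme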
Fam108b inh conf: mouse Fam108b serine hydrolase inhibitors, confirmation, counter-screen for RBBP9 inhibitor project, biochemical, fluorescence polarization, triplicate; recombinant Fam108b, FP-Rh probe fluorescence polarization; shares compounds with Fam108B inh; actives 44% (n = 930); inhibition, % at 9.51 µM;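 active = inhibition above a limit from the primary screen, the mean over all compounds plus 3 SD, cut at about 19% in these data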;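 note: 0% = median of active Fam108b wells and 100% = catalytically dead S170A mutant; inhibitors free the probe so polarization falls as inhibition rises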
Fam108b inh: inhibition of mouse Fam108b by HTS hits, late-stage follow-up, biochemical, gel-based ABPP, soluble recombinant form; shares compounds with Fam108B inh; fluorophosphonate probe; inhibition, % at 20 µM; actives 44% (n = 260); in the data active = inhibition above about 40%
Numbers without * were called inactive; x = not tested or not shown.

SMILES | LYPLA1 counter | Fam108B inh | PME-1 primary | GSTO1 inh | PAD4 inh | LYPLA2 counter | Fam108b inh conf | others
CNC(=S)NNC(=O)c1oc2nc(-c3ccccc3)cc(C)c2c1N | -2 | 0 | -4 | 3 | -2 | 7 | x
O=C(O)CC(C(=O)O)N1C(=O)/C(=C/c2ccc(-c3nc4ccccc4s3)o2)SC1=S (stereo not given) | 3 | 32* | -17 | 26 | 4 | 15 | -11
Oc1c(Br)cc(/C=N/n2c(-c3ccccc3)n[nH]c2=S)c(Br)c1O | -8 | 34* | -8 | -26 | 6 | 6 | 41*
O=[N+]([O-])c1cc(/C=N/Nc2nc3ccccc3[nH]2)c(O)cc1O | 2 | 19* | 17 | 27 | -4 | 19 | 17
Cc1cccc(OCCn2cc(/C=N/NC(=O)c3ccncc3)c3ccccc32)c1 | 3 | 30* | 27* | -12 | -2 | 7 | 7
O=C(CCn1cccn1)Nc1ccc2c(c1)OCO2 | -3 | 18* | 8 | 0 | 0 | 6 | 6
O=C(CSc1nnc(CNc2ccc(F)cc2)n1CC1CCCO1)Nc1ccccc1 (stereo not given) | -3 | 4 | -5 | 11 | -2 | 3 | x
CSc1nc(C)cc(OCC#N)n1 | 6 | -1 | -7 | 9 | 2 | 3 | x
CN(c1ccccc1)c1ccc(/C=C(\CCC(=O)O)c2nc3ccccc3s2)cc1[N+](=O)[O-] | 6 | 20* | 11 | 34 | 8 | 23 | 14
CCCC(=O)Nc1sc(-c2ccccc2)c(-c2ccccc2)c1C(=O)O | 0 | 2 | 6 | -25 | 3 | 2 | x
CC(Sc1nnc(NCc2ccccc2)s1)C(=O)Nc1ccc2c(c1)C(=O)c1ccccc1C2=O (stereo not given) | -16 | 38* | 22 | -99 | 2 | 0 | 19*
Cn1c(SCc2nc(-c3ccc(Cl)cc3)no2)nnc1-c1ccco1 | -1 | -2 | -4 | 28 | -4 | -2 | x
O=C(O)C1C2C=CC(O2)C1C(=O)NCCC1=CCCCC1 (stereo not given) | 2 | -2 | 0 | -5 | -6 | -4 | x
CCN(CC)c1ccc(/C=N/NC(=O)c2ccc3nc[nH]c3c2)c(O)c1 | -5 | 22* | -3 | -24 | 0 | -7 | 7
COc1cc(NC(=O)c2cc3ccccc3cc2O)c(OC)cc1Cl | -13 | 30* | 42* | -5 | -4 | 1 | 14
O=C(CCc1nnc(-c2ccsc2)o1)N1CCCCC1CCn1ccnc1 (stereo not given) | -2 | -3 | 1 | 3 | -4 | 2 | x
O=S(=O)(c1cccc(Br)c1)N1CCN(CCc2ccccc2)CC1 | 6 | 8 | 1 | 1 | 3 | 20 | x
CCOC(=O)C1CCCN(Cc2c(F)cccc2Cl)C1 (stereo not given) | 0 | -4 | 0 | -7 | 3 | 6 | x
COc1ccc(N2CC(NS(=O)(=O)c3cccs3)CC2=O)cc1OC (stereo not given) | 2 | 0 | 3 | 3 | 1 | 0 | x
Cc1ccc(S(=O)(=O)NC(=O)Nc2cc(C)no2)cc1 | 2 | 6 | 0 | 4 | 1 | 1 | x
c1coc(C2Nc3cccc4cccc(c34)N2)c1 | -8 | 22* | 8 | 50* | -3 | -2 | 18*
O=C(c1cc2ncc(Br)cn2n1)N1CCN(C(=O)c2ccco2)CC1 | -3 | 19* | 1 | 5 | -1 | -1 | -7
COc1ccc(OC)c(C(C[N+](=O)[O-])c2c(C)cc3ccccn23)c1 (stereo not given) | -4 | 4 | 8 | 8 | -4 | 0 | x
Cc1cccc(/N=C/c2nc(-c3ccccc3Br)oc2O)n1 | 3 | 27* | 4 | -8 | 3 | 20 | 37*
Cc1nc(NC(=O)c2ccccc2)sc1-c1csc(Nc2cccc(F)c2)n1 | -19 | 10 | 5 | -18 | -19 | -26 | x
SMILES | LYPLA1 counter | Fam108B inh | PME-1 primary | GSTO1 inh | PAD4 inh | LYPLA2 counter | Fam108b inh conf | others
Cc1ccc(C2C3=C(CC(C)(C)CC3=O)N=C3c4ccccc4C(=O)C32)cc1 (stereo not given) | -7 | 23* | 11 | -3 | -1 | -1 | 15
O=C(Nc1ccccc1-c1ccccc1)c1ccccc1 | 2 | -2 | -1 | 6 | 1 | 7 | x
O=[N+]([O-])c1cc(Cl)cc(C=NNC(=S)Nc2ccc(S(=O)(=O)N3CCOCC3)cc2)c1O | x | x | x | x | x | x | x | Fam108b inh=0
CCOc1ccc(-c2c(C(=O)N/N=C/c3c[nH]c4ccccc34)nnn2-c2nonc2N)cc1 | -11 | 19* | 21 | -2 | -2 | 4 | -4
Oc1ccc(N2CCN(c3ccnc4cc(Cl)ccc34)CC2)cc1 | 1 | 3 | -1 | 18 | -2 | 9 | x
O=[N+]([O-])c1cccc(N/N=C/c2cccc3ccccc23)c1 | -2 | 26* | 25 | 4 | 7 | 17 | 23*
Cn1c(N)c(C(=O)COC(=O)COc2cc(Cl)c(Cl)cc2Cl)c(=O)n(C)c1=O | x | x | x | x | -1 | x | x
COc1ccc(OC)c(NC(=O)C(=O)N/N=C(\C)CC(=O)Nc2ccc(Cl)cn2)c1 | -1 | 0 | -3 | -8 | 2 | -6 | x
CCOc1ccc(N=C2NC(=O)S/C2=C\c2ccc(Cl)cc2)cc1 | -3 | -9 | 1 | 6 | -4 | -2 | x
NC(=O)CC(NC(=O)c1ccccc1)c1ccc(N2CCN(c3ccccc3)CC2)c([N+](=O)[O-])c1 (stereo not given) | -4 | 2 | 9 | -2 | -4 | 14 | x
CCOC(=O)c1ccc2nc(NC(=O)c3ccco3)sc2c1 | -1 | 1 | -12 | -11 | 1 | -2 | x
O=C(Nc1cc(S(=O)(=O)N2CCOCC2)ccc1N1CCCC1)c1cnccn1 | 1 | 18* | 6 | -3 | 0 | 0 | 23*
Cc1ccc(C(C)C)c(OCc2ccc(C(=O)N/N=C/c3ccc(O)c(O)c3)cc2)c1 | -12 | 35* | 38* | -25 | 0 | 3 | -25
Cc1ccc(S(=O)(=O)NCC2CCC(C(=O)N3CCN(C)CC3)CC2)cc1 (stereo not given) | -2 | 6 | 7 | 8 | -3 | -2 | x
CC#CC(=O)N1CCC(CO)(CCc2ccccc2)CC1 | 4 | 2 | 0 | 11 | -2 | 7 | x
CCOc1ccc(CNS(=O)(=O)c2cccs2)cc1OCC | -3 | -2 | 4 | 7 | 2 | -5 | x

Screening data: PubChem, The Scripps Research Institute Molecular Screening Center
